Compound activity as filed in PubChem.
VDR inh = blocks the human vitamin D receptor | P11473 | VDR-SRC2-3 peptide fluorescence polarization, 2 h | Potency, µM, without a hit: max response, negative = inhibition, hits mostly inhibitors | 400,000 tested, 0.93% active; note: % is set by controls: 0 for no effect and ±100 for the full control effect
Target sequence (P11473 whole entry, looked up): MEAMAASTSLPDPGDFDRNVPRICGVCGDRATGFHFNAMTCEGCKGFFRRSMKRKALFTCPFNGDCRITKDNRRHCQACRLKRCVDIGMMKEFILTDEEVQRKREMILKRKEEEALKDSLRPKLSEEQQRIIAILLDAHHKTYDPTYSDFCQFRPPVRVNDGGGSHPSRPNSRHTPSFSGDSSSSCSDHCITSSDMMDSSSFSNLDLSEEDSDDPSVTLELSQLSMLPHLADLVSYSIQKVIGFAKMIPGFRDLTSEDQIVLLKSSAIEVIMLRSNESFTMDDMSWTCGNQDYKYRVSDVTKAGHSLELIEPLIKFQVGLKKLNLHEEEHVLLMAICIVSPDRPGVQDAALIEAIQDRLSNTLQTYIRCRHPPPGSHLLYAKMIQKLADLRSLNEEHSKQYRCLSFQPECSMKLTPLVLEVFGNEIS
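Reagent solutions, kept cold and dark, are dispensed first; compounds are then pinned in at 23 nl, plates briefly spun, and incubated 2 h at ambient temperature. Inhibition of VDR–SRC2-3 peptide binding is read by fluorescence polarization.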
KAT2A inh = GCN5L2 (KAT2A) acetyltransferase inhibition. Q92830. GCN5L2 HAT assay, ThioGlo1 CoA-SH fluorescence. Potency, µM (doses to about 58.9 µM), for inactives: at the top dose activity change, negative = inhibition, hits mostly inhibitors. 390,000 tested, 0.21% active. AID 504327; note: % is set by controls: 0 for no effect and ±100 for the full control effect
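Titration-based screen in which CoA formation is detected via maleimide probe ThioGlo1 (50uM) turning fluorescent on thiol reaction; substrates H3(1-25) 75uM and acetyl-CoA 70uM, GCN5L2 20nM, 20 min incubation at room temperature.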
USP1 inh = inhibitors of human USP1/UAF1 deubiquitinase; O94782; recombinant USP1/UAF1, Ub-Rhodamine cleavage fluorescence; Potency, µM (titrated, usually from 57.1 µM), for the others: top-dose activity change, negative = inhibition, actives largely listed as inhibitors; 390,000 tested, 0.23% active; note: % is set by controls: 0 for no effect and ±100 for the full control effect; nearly all actives have a fitted effect of over 60% in size
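1 nM enzyme complex + cpd, 15 min RT; start with Ub-Rho 150nM final; kinetic fluorescence ex 480/em 540, 6 reads q60 s. Buffer 50mM HEPES pH 7.8, 0.5mM EDTA, 0.1 mg/ml BSA, 1mM TCEP, 0.01% Tween-20.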
TSG101-PTAP inh = blocks PTAP/TSG101 interaction to inhibit HIV-1 budding; Q99816; Fluorescence polarization, FITC-PTAP peptide / Tsg101 binding; Potency, µM (series often up to 115 µM), without a hit: top-dose activity change, negative = inhibition, most hits filed as inhibitors; 340,000 tested, under 10 active; AID 493005; active = well fitted inhibition curve with a large enough effect in the main read-out, with a control signal flat, not every such curve was filed as active; inconclusive = small, poorly fitted or top-dose-only effect, or effect the other way, or a change in a side signal; inactive = no such curve, though single readings can be large or run the other way; note: % of control where 0% means no effect
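Fluorescence polarization binding of Tsg101 binding domain (10 uM final) to FITC-labeled PTAP peptide (50 nM final) in HEPES pH 7.5 buffer with NaCl, Tween 20, EDTA, TCEP. Compounds added before peptide; binding 20 min at RT.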
PLK1 PBD block = blocks phosphopeptide binding to human PLK1 polo-box domain. P53350. Plk1 PBD binding of FITC phosphopeptide, fluorescence polarization. Potency, µM, without a hit: max response, negative = inhibition, most hits filed as inhibitors. 360,000 tested, 2.8% active. AID 720504; note: series mostly up to about 57 µM; % is set by controls: 0 for no effect and ±100 for the full control effect; nearly all actives have a fitted effect of over 65% in size
Active calls of the source: *; ? = inconclusive; · = no result given; ! = not confirmed by another sample. The list is not random: actives were taken first. Their share in the collection is about 3%. Unless noted, calls come from the whole dose curve; as a rule, active = well fitted curve in the direction sought with a large enough effect; inconclusive = small, poorly fitted or top-dose-only effect, or another doubt; inactive = no such curve, though single readings can be large; an effect the other way counts as inactive or inconclusive. Potency is the fitted concentration of half-maximal effect.

SMILES | VDR inh | KAT2A inh | USP1 inh | TSG101-PTAP inh | PLK1 PBD block
Cc1ccccc1NC(=O)Cc1nc(COC(=O)c2nccnc2N)cs1 | · | · | -11% | · | -8%
COc1ccccc1NC(=O)c1ccc(NC(=O)COC(=O)C2(C)CC2(Cl)Cl)cc1 (stereo unspecified) | -14% | -14% | -7% | 0% | 21µM*
COc1cc(C(=S)N2CCC(C)CC2)ccc1O | -24% | -5% | -19% | -2% | 24µM*
COc1ccc(OC)c(CCNC(=O)c2ccc3c(c2)N(Cc2ccc(C)cc2)CCS3)c1 | -9% | -3% | -25% | · | ·
CCCCCC(=O)N(O)C1CC(=O)N(c2ccccc2)C1=O (stereo unspecified) | 20µM* | -21% | -10% | 0% | ?
O=C(Nc1ccccc1Sc1ccccc1)c1cnn2c1NC(=C1CC1)C=C2C(F)(F)F | 4% | · | · | · | ·
CCC1CCc2c(sc(NC(=O)c3ccco3)c2C(N)=O)C1 (stereo unspecified) | 3% | -22% | -25% | 0% | -21%
CCOC(=O)CNC(=O)CSc1ncnc2c1cnn2-c1ccc(Cl)cc1 | -7% | 3% | -3% | -2% | 24µM*
CCOc1cc(CNC)ccc1OCC(=O)NC(C)(C)C | -5% | -4% | -16% | -5% | -10%
O=C(Nc1nnc(-c2ccncc2)o1)c1ccccc1 | ? | -18% | -14% | -1% | 7.5µM*
COc1ccc(C(C[N+](=O)[O-])c2c(C)[nH]n(-c3ccccc3)c2=O)cc1 (stereo unspecified) | ? | 1% | ? | -2% | 24µM*
Cc1ccc(CCNC(=O)C2CCC(=O)N(Cc3cccc(F)c3)C2)cc1 (stereo unspecified) | 10% | -20% | -17% | · | 2%
CCCCC[C@H](O)/C=C/[C@H]1C(=O)C=C[C@@H]1C/C=C\CCCC(=O)O | 32µM* | -2% | · | · | ·
O=C1NC[C@@H](CCCCN2C[C@H](Cc3ccc(O)cc3)N(Cc3ccccc3)C(=O)C2=O)N(CCc2ccc(O)cc2)C1=O | · | · | · | · | -11%
COc1ccc(OC)c(S(=O)(=O)N2CC=C(c3c(C)n(CC(=O)N4CCCC4)c4ccccc34)CC2)c1 | -2% | -1% | -22% | · | ·
O=c1cnnc(N/N=C/C2CC=CCC2)[nH]1 (stereo unspecified) | -4% | -3% | -19% | 0% | 3%
CC(C)c1cc(C(=O)O)c2cnn(C(C)C)c2n1 | ? | -5% | -24% | -2% | 27µM*
COc1ccc(S(=O)(=O)Nc2nc(C(F)(F)F)cs2)cc1 | 0% | -10% | -4% | 0% | -8%
CCc1ccc2[nH]c3nc(SCCN4CCOCC4)nnc3c2c1 | ? | -4% | -15% | -3% | 24µM*
O=C(CCN1C(=O)C2C3C=CC(C3)C2C1=O)N1CCN(c2ccc([N+](=O)[O-])cc2)CC1 (stereo unspecified) | -5% | -1% | -10% | -9% | -9%
O=C(N/N=C\CCc1ccccc1)c1ccco1 | ? | -2% | -4% | -1% | 15µM*
CCC(C)NC(=O)CSc1c2c(nc3ccccc13)CCCC2 (stereo unspecified) | -13% | -2% | -26% | -7% | 17µM*
O=C(O)CCC(=O)NNC(=O)c1ccc([N+](=O)[O-])cc1 | ? | 1% | -18% | -4% | 24µM*
N#Cc1c(N)n[nH]c1-c1cc2c([nH]1)CCCC2 | -6% | -4% | -5% | -6% | 6%
CCOC(=O)c1c(N)sc(C)c1-c1ccccc1 | ? | -17% | · | · | ·
SMILES | VDR inh | KAT2A inh | USP1 inh | TSG101-PTAP inh | PLK1 PBD block
CCOc1cc(C#N)c(-n2nnc3c(sc4nc(C)cc(C)c43)c2=O)cc1OCC | -23% | 1% | -7% | · | ·
Cc1ccc(/C=C2\S/C(=N/S(=O)(=O)c3cccs3)NC2=O)cc1 | -25% | -1% | ? | -4% | 19µM*
CN(C)C(=O)c1ccc(-c2nccc(NCc3cccs3)n2)cc1 | 45µM* | ? | · | · | ·
CC(=O)Nc1nc(-c2ccc(-c3ccccc3)cc2)cs1 | · | · | -6% | · | -1%
Cc1cc(C)c(Nc2n[nH]c(=S)s2)cc1C | · | · | -5% | · | 27µM*
O=c1oc2ccccc2c(Cl)c1CN1CCCCC1 | 4% | -1% | -17% | -1% | 12µM*
